# Bioassay records deposited in PubChem by several laboratories.
# Rows were chosen to be rich in hits. Some 3.6% of all compounds tested hit in one or more screens of this group.
# PHOSPHO1 inh: inhibitors of human PHOSPHO1 phosphatase; recombinant PHOSPHO1, absorbance phosphatase assay; actives 1.1% (n = 290,000); inhibition, % at 13.3 µM; Q8TCT1; AID 1565; in the data active = inhibition above about 60%
# MITF act: MITF TRPM1 promoter activation in melanoma cells; SK-MEL-5 TRPM1-promoter luciferase, 24 h; % of positive control, neutral wells = 0; activation, % at 12.5 µM; actives 0.75% (n = 300,000); AID 588334;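 active = mean activation of at least 80% with every replicate also reaching 80%; inconclusive = mean reaches 80% but some replicate falls short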;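 also: 0% = neutral control wells and 100% = parthenolide positive control wells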
# Wnt act: activates Wnt/beta-catenin signaling in a reporter cell assay; activation, % at 9.35 µM; activator, plate reader; actives 1.2% (n = 300,000); in the data active = activation above about 30%, passing the limit was not always enough; inconclusive = no clear call, values can overlap the other calls;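 also: 0% = neutral control wells and 100% = positive control wells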
# A3G deaminase: inhibitors of human APOBEC3G DNA deaminase; inhibition, % at 20 µM; Q9HC16; actives 0.28% (n = 330,000); AID 493012; recombinant A3G, ssDNA deamination FAM/TAMRA fluorescence;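 active = inhibition of at least 40% at 20 µM, with no more than 30% in the related APOBEC3A deaminase screen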;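 also: plate controls were DMSO wells with A3G for no effect and wells lacking A3G enzyme for full effect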
# Target sequence (Q9HC16 whole entry, looked up): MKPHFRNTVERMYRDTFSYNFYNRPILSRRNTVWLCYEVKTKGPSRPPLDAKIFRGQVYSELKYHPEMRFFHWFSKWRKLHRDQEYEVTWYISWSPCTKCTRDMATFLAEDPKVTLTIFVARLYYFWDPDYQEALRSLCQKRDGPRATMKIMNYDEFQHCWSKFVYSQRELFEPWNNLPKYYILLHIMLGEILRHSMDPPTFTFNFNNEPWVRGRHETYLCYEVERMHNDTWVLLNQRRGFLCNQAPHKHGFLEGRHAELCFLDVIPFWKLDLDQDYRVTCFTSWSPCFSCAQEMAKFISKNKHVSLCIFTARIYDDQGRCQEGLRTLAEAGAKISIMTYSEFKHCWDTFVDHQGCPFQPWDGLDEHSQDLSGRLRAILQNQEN
# A3A deaminase: inhibitors of human APOBEC3A DNA deaminase. actives 0.41% (n = 330,000). AID 493011. inhibition, % at 20 µM. recombinant A3A, FAM/TAMRA ssDNA deamination fluorescence. P31941;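 active = at least 40% inhibition at 20 µM here, with at most 30% in a related deaminase screen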;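 also: plate controls were A3A with DMSO for no effect and wells lacking A3A enzyme for full effect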
# Target sequence (P31941 whole entry, looked up): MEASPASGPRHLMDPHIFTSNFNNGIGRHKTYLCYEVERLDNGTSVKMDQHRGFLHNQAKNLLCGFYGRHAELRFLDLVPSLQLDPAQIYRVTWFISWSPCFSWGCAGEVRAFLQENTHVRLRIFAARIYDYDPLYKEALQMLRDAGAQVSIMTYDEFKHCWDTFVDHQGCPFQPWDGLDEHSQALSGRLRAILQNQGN
# esBAF inh: SWI/SNF esBAF complex inhibition. mouse ES cells, Bmi1-luciferase knock-in reporter, 24 h; 100% = twice the neutral-well signal. reporter increase, % at 12.5 µM. actives 2% (n = 350,000). AID 602393; in the data active = activation above about 40%; inconclusive = no clear call, values can overlap the other calls;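 also: 0% = median of the plate's neutral control wells and 100% = double that signal; a rise in the Bmi1 reporter signal indicates esBAF inhibition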
# The depositor's hits bear a star; ? = inconclusive; · = no result given.
SMILES,PHOSPHO1 inh,MITF act,Wnt act,A3G deaminase,A3A deaminase,esBAF inh
Cc1nc(NC(=O)/C=C/c2ccccc2)sc1C(=O)Nc1ccc(Cl)cc1,65*,-26,-7,-5,-3,5
Clc1cc(Cl)c(OCc2nc(-c3ccccn3)no2)cc1Cl,18,·,51*,-3,2,7
S=c1[nH]nc(-c2ccc(Cl)cc2)n1CCCN1CCOCC1,-23,-12,0,-3,3,·
O=C(O)CN1C(=O)/C(=C\c2ccc(OC(=O)c3ccco3)cc2)SC1=S,2,-1,34*,0,3,·
COc1ccc(/C=C/c2nc(-c3ccccc3O)n[nH]2)cc1,-8,43,38*,-8,-6,·
Cn1nc(C(F)(F)F)cc1-c1ccc(S(N)(=O)=O)s1,-13,72,23,-1,-2,52*
O=C(Nc1ccc2c(c1)OCO2)c1ccc(CO)cc1,·,35,48*,-7,-3,38
O=C(Nc1nc(-c2ccc(F)c(F)c2)cs1)C1=COCCO1,·,62,9,-8,-5,53*
Cc1ccc(S(=O)(=O)N(C)C)cc1NC(=O)CSc1nnc(C2CC2)n1C1CC1,·,-11,-22,-8,-4,-1
Cc1nnc(SCC(=O)N2CCN(S(=O)(=O)c3ccccc3)CC2)[nH]c1=O,-14,-8,·,-6,0,-1
O=C1c2ccccc2NC(c2ccccn2)N1c1ccc(Cl)cc1 (stereo not given),-11,76,·,-4,-3,61*
COc1ccccc1/C=C/C=N/n1c(-c2n[nH]c3c2CCC3)n[nH]c1=S,23,·,-1,22,-8,·
COc1cccc(/C=C2/NC(=O)N(CC(=O)Nc3ccc(C)cc3)C2=O)c1OCc1cccc(C(=O)O)c1,13,8,0,-6,-1,2
C[C@@H]1CCCCO[C@@H](CN(C)S(=O)(=O)c2cccs2)[C@H](C)CN([C@@H](C)CO)C(=O)c2cc(NS(=O)(=O)c3cccs3)ccc2O1,·,·,·,·,·,11
O=C(Nc1cccc(Cl)c1)N1CCN(Cc2ccccc2)CC1,18,?,7,-2,-4,74*
COc1ccc(NC(=O)Nc2ccc3c(c2)C(=O)N([C@@H](C)CO)C[C@@H](C)[C@@H](CN(C)CC2CCCCC2)OCCCC[C@@H](C)O3)cc1,·,·,·,·,·,-2
Cc1ccc2nc3ccc(N4CCCC4)nn3c(=O)c2c1,23,94*,·,1,1,39
CO[C@H]1CN(C)C(=O)c2cc(NC(C)=O)ccc2OC[C@H](C)N(Cc2cccnc2)C[C@H]1C,·,·,·,·,·,0
CCc1c(C)nc2ccc(Br)cc2c1Cl,-11,·,·,-5,-2,53*
CCc1ccc(N(C(=O)c2ccco2)C(C(=O)NC2CCCC2)c2ccncc2)cc1 (stereo not given),11,17,8,-7,-1,42*
COC(=O)c1ccc(C(=O)OC)c(NC(=O)CSc2cccc[n+]2[O-])c1,87*,8,·,1,3,6
O=C1OCC(CO)(CO)N=C1NNc1ccccc1Cl,82*,-5,-1,-10,-5,14
CCOC(=O)c1cccc(NC(=O)/C=C/c2cccc([N+](=O)[O-])c2)c1,-3,18,·,-1,0,8
O=C(COc1ccc2c3c(c(=O)oc2c1)CCC3)NCCCN1CCOCC1,62*,4,1,-10,-5,0
CNC(=O)C[C@H]1CC[C@H]2[C@@H](COc3ccc(NC(=O)Nc4cccc(F)c4)cc3C(=O)N2C)O1,·,·,·,·,·,-2
SMILES,PHOSPHO1 inh,MITF act,Wnt act,A3G deaminase,A3A deaminase,esBAF inh
COc1ccc(Cl)cc1NC(=S)NCc1ccccn1,-1,-8,25,8,0,·
COc1ccc(-c2cc(C(=O)N3CCN(Cc4ccccc4)CC3)no2)cc1OC,7,13,·,-5,0,-4
COc1cccc(C(=O)/C=C2\Sc3ccccc3N2C)c1,32,50,17,3,-1,45*
COc1ccc(OC)c(Nc2nc(-c3sc(C)nc3C)cs2)c1,25,38,-5,-5,-4,20
NC(=O)C1CCN(c2nc(-c3cccs3)cs2)CC1,·,?,·,-7,-4,47*
COc1cccc(/C=N/N2CCN(c3ccccc3OC)CC2)c1,4,108*,·,-1,1,?
O=C(NNC(=S)NC(=O)c1cccnc1)c1ccccc1,19,·,1,2,1,9
COc1cccc(C(=O)Nc2ccc(-n3nncc3C(C)(C)C)cc2)c1,-5,-3,1,0,4,·
Cc1cc(-n2c(C)cc(C(=O)CSc3ncnc4ccccc34)c2C)no1,84*,-33,6,-4,-2,-19
CCOC(=O)c1sc(=S)n(-c2cc(F)ccc2F)c1N,-36,-4,·,13,0,-6
Cc1ccc(S(=O)(=O)N(C)C[C@@H]2Oc3ncc(-c4ccccc4)cc3C(=O)N([C@@H](C)CO)C[C@@H]2C)cc1,·,·,·,·,·,-5
N#C[C@@H]1N[C@@H](CO)[C@@H]1c1ccc(C#Cc2ccc(F)cc2)cc1,·,·,·,·,·,13
C/C=C/c1ccc2c(c1)O[C@@H](CN(C)Cc1cccnc1)[C@@H](C)CN([C@@H](C)CO)S2(=O)=O,·,·,·,·,·,-3
COc1ccccc1C(=O)N/C(N)=N/c1nc2ccccc2o1,8,27,0,1,5,51*
C[C@@H]1CCCCO[C@@H](CN(C)S(=O)(=O)c2cn(C)cn2)[C@@H](C)CN([C@@H](C)CO)C(=O)c2cc(NC(=O)Nc3ccc4c(c3)OCO4)ccc2O1,·,·,·,·,·,58*
C[C@H](CO)N1C[C@H](C)[C@H](CN(C)C)Oc2c(NS(=O)(=O)c3cn(C)cn3)cccc2C1=O,·,·,·,·,·,2
C[C@@H]1CN([C@H](C)CO)S(=O)(=O)c2ccc(C#C[C@@H](C)O)cc2O[C@@H]1CN(C)C(=O)CN(C)C,·,·,·,·,·,2
C[C@H]1CCCCO[C@H](CN(C)C(=O)Nc2ccc(F)cc2)[C@@H](C)CN([C@@H](C)CO)C(=O)c2cc(NC(=O)Nc3cccc4ccccc34)ccc2O1,·,·,·,·,·,7
COCC(=O)Nc1ccc2c(c1)C(=O)N(C)C[C@@H](OC)[C@H](C)CN[C@H](C)CO2,·,·,·,·,·,4
COc1ccc(-n2cnnc2SCC(=O)c2cc(C)n(Cc3cccs3)c2C)cc1,49,9,·,-2,-1,7
CN1CCN(C(=O)C[C@H]2C=C[C@@H](NS(=O)(=O)c3cccc(F)c3)[C@@H](CO)O2)CC1,·,·,·,·,·,-5
CC(C)c1ccc2[nH]c3c(c2c1)[C@@H]1CCN2C(=O)CCC[C@H](C3)[C@H]12,10,58,15,-8,-3,81*
Cc1cccc(OCC(=O)Nc2nnc(-c3ccco3)s2)c1,8,0,20,-3,-1,·
CC1CCCC(C)N1c1nnc(NC(=O)Cn2c(=O)oc3ccccc32)s1 (stereo not given),62*,-5,-3,-6,0,0
CCOc1ccc(C(=O)N2CCCC2)cc1OC,18,-11,34*,-4,-1,0
CC1=Nc2ccc3ccccc3c2C1(C)C,63*,7,-3,-9,-4,·
